# Measurements: PubChem BioAssay (Tox21)
# Several values for one entry are separate records, joined by “and”; a condition that tells them apart may be missing. Equal entries are not always repeated. Records with an inconclusive call do not appear. Entries that show only a call come without a potency. Activity calls are given as the source filed them. Calls come from the whole dose curve; as a rule, active = well fitted cell-killing curve with a large enough effect in the repeat runs; inconclusive = weak or mixed curves, or effect the other way; inactive = flat fitted curve, though single readings scatter.
# Assay: Human pregnane X receptor (PXR) small molecule agonists, qHTS cell viability counter screen (AID 1346977); note: nearly all actives have a fitted effect of over 50% in size
# Details: PXR-Luc HepG2 viability, CellTiter-Fluor, 24 h; series mostly up to 92.4 µM; activity change, negative = cytotoxicity: at the top concentration
# Source text: U.S. Tox21 Program National Center for Advancing Translational Sciences [NCATS] NIH Chemical Genomics Center [NCGC] U.S. Environmental Protection Agency [EPA] National Institutes of Environmental Health Sciences [NIEHS] National Toxicology Program [NTP] U.S. Food and Drug Administration [FDA] Tox21 Assay Overview: The human pregnane X receptor (hPXR) regulates the expression of several drug metabolizing enzymes and induction of these proteins is a major mechanism for developing drug resistance in cancer. One such key enzyme catalyzing the drug metabolism is cytochrome P450 3A4 (CYP3A4). Changes in CYP3A4 expression affect drug metabolism, thereby reducing the therapeutic efficacy and altering toxicological response to a drug and which finally causes adverse drug interaction. To screen Tox21 libraries for compounds that activate hPXR-mediated CYP3A4 gene expression, PXR-Luc HepG2 cells were used. Also cytotoxicity of the compounds was tested in parallel by measuring the cell viability using CellTiter-Fluor assay system in the same wells.
# Tox21 Assay Protocol Summary: PXR-Luc HepG2 cells were dispensed at 2,000 per well in 5uL of assay medium containing 5% charcoal-stripped FBS into white solid bottom 1536-well plates (Corning Life Sciences, Corning, NY) using a Multidrop Combi (Thermo Scientific, Waltham, MA) dispenser. The assay plates were incubated at 37 C and 5% CO2 for 5hr, and then 23nL of compounds dissolved in DMSO and positive control were transferred using a Pintool station (Wako, San Diego, CA). The assay plates were incubated at 37C and 5% CO2 for 24hr. For cytotoxicity read, after 23hr incubation at 37C, 1uL CellTiter-Fluor reagent (Promega Corporation, Madison, WI) was added to each well of the assay plates using Flying Reagent Dispenser (FRD, Aurora Discovery, San Diego, CA). After 1hr incubation at 37C and 5% CO2, the fluorescence signal was quantified using a ViewLux plate reader (PerkinElmer, Shelton, CT).
# Potency is the fitted concentration of half-maximal effect.
SMILES,Potency,"activity change, negative = cytotoxicity"
C[C@]12CCC(=O)C=C1CC[C@@H]1[C@@H]2C(=O)C[C@@]2(C)[C@H]1CC[C@]2(O)C(=O)CO,inactive,–
O=C=Nc1ccc(Cc2ccc(N=C=O)cc2)cc1,inactive,–
CC(C)=CCC/C(C)=C\CO,inactive,–
C#C[C@]1(O)CC[C@H]2[C@@H]3CCC4=Cc5oncc5C[C@]4(C)[C@H]3CC[C@@]21C,–,0.507% [at 42.5 µM] (inactive)
c1cc(N(CC2CO2)CC2CO2)ccc1OCC1CO1 (stereo not given),61.1 µM (active),–
C=C(C)C1CC=C(C)CC1 (stereo not given),inactive,–
CCC(C)c1ccccc1O (stereo not given),inactive,–
CC(=O)CC/C=C(\C)CCC=C(C)C,inactive,–
CC(=O)Oc1ccccc1C(=O)Nc1ncc([N+](=O)[O-])s1,12.4 µM (active) and 16.8 µM (active),–
CCCCNS(=O)(=O)c1ccccc1,inactive,–
CCCCOCCOCCOCCO,inactive,–
O=C(COc1ccc(Cl)cc1)N1CCN(Cc2ccc3c(c2)OCO3)CC1,–,-22.6% [at 42.5 µM] (inactive)
CCCCC(CC)COCC1CO1 (stereo not given),inactive,–
COC(=O)C1=C(C)NC(C)=C(C(=O)OCCN(C)Cc2ccccc2)C1c1cccc([N+](=O)[O-])c1 (stereo not given),27.1 µM (active) and 26.6 µM (active),–
O=S(=O)(O)c1ccc(O)cc1,inactive,–
Cc1c(OCC(F)(F)F)ccnc1CS(=O)c1nc2ccccc2[nH]1 (stereo not given),inactive,–
CCC(C)OC(=O)c1ccc(O)cc1 (stereo not given),inactive,–
CN(C)C(=N)N=C(N)N,–,15% [at 42.5 µM] (inactive)
CC(CCC(=O)O)(c1ccc(O)cc1)c1ccc(O)cc1,inactive,–
c1ccc2cc(Nc3ccc(Nc4ccc5ccccc5c4)cc3)ccc2c1,inactive,–

SMILES,Potency,"activity change, negative = cytotoxicity"
Cc1[nH]c(=O)c(C#N)cc1-c1ccncc1,inactive,–
CN(C)CCC=C1c2ccccc2CCc2ccccc21,44.7 µM (active) and 48.6 µM (active) and 26.6 µM (active),–
OCCO,inactive,–
CCCCCCCCCCCO,inactive,–
COc1cc([C@@H]2c3cc4c(cc3[C@H](O)[C@H]3COC(=O)[C@H]23)OCO4)cc(OC)c1OC,inactive,–
C=CC(C)(CCC=C(C)C)OC(C)=O (stereo not given),inactive,–
OC(CCl)CCl,inactive,–
CCC(C)CO (stereo not given),inactive,–
O=C(OCc1ccccc1)c1ccccc1O,inactive,–
c1ccc2sc(SSN3CCOCC3)nc2c1,inactive,–
O=CCCCC=O,inactive,–
CCOC(=O)C(C#N)=C(c1ccccc1)c1ccccc1,inactive,–
Cc1c(C(N)=O)cc([N+](=O)[O-])cc1[N+](=O)[O-],inactive,–
CN(C)c1nc(N(C)C)nc(N(C)C)n1,inactive,–
CC(=O)c1ccccn1,inactive,–
Cc1ncc[nH]1,inactive,–
c1ccc2c(c1)c1cccc3ccc4cccc2c4c31,inactive,–
CC(C)OC=O,–,11.3% (inactive)
O=C(Nc1ccc(Cl)cc1)Nc1ccc(Cl)c(Cl)c1,7.08 µM (active) and 12.2 µM (active) and 13.3 µM (active),–
CC1=CCC(C(C)(C)O)CC1 (stereo not given),inactive,–
